Source: the supplement of paper PMC12819154, “High-throughput peptide-centric local stability assay extends protein–ligand identification to membrane proteins, tissues and bacteria” (Nature Structural & Molecular Biology, 2025)

compound: Nc1ncnc2c1ncn2[C@@H]1O[C@H](COP(=O)(O)OP(=O)(O)OP(=O)(O)O)[C@@H](O)[C@H]1O [adenosine 5'-triphosphate]; test: log2 fold change of tryptic peptide abundance, ligand vs vehicle (limited proteolysis) (log2 ratio); higher = more trypsin-susceptible (destabilized); details: ligand concentration: 5 mM; sample: E. coli desalted lysate; replicate design: treated before aliquoting
Procedure: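 HT-PELSA: desalted E. coli K-12 BW25113 lysate (with 12 mM MgCl2) incubated with 5 mM ATP (pH 7) or water for 30 min at 25 C, then a 4 min trypsin pulse at 22 C. Peptides were quantified by DIA-MS (4 replicates). Value is the peptide log2 fold change (treated/control); negative = stabilized. Scale: negative = ligand-stabilized region.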
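Note: lysate desalted by size exclusion to strip endogenous ATP, peptide intensities built from DIA-NN precursor signals, and peptides missing any value discarded before comparison.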

| Target | log2 fold change |
| --- | --- |
| UniProt P03817 (peptide sequence: FGAIGIGSR, peptide start residue: 85) | 0.339 |
| UniProt P31554 (peptide sequence: GNIMWENEFR, peptide start residue: 268) | -0.46 |
| UniProt P04993 (peptide sequence: YLDLLQAR, peptide start residue: 418) | -1.02 |
| UniProt P37327 (peptide sequence: AMAIHEHIR, peptide start residue: 37) | -0.62 |
| UniProt Q46800 (peptide sequence: LAFGVAAPTPIR, peptide start residue: 215) | 0.403 |
| UniProt P20966 (peptide sequence: FAGKPMYR, peptide start residue: 175) | 1.06 |
| UniProt P25524 (peptide sequence: EYGVESLHK, peptide start residue: 192) | -0.706 |
| UniProt Q46915 (peptide sequence: AMNSEAVVR, peptide start residue: 181) | -0.607 |
| UniProt P31665 (peptide sequence: QEVSQEFAQR, peptide start residue: 262) | -0.678 |
| UniProt P15038 (peptide sequence: LHTEDITAR, peptide start residue: 265) | -2.37 |
| UniProt P05707 (peptide sequence: VGSKHNSGYSAAK, peptide start residue: 146) | -3.4 |
| UniProt P0A959 (peptide sequence: QGWMVLNGPKKHAK, peptide start residue: 249) | 1.18 |
| UniProt P24255 (peptide sequence: KHNGHWTVELNSDSIPR, peptide start residue: 280) | 0.899 |
| UniProt P0A9L8 (peptide sequence: FAAQAVMGSAK, peptide start residue: 203) | -0.702 |
| UniProt P39285 (peptide sequence: IYAAEMGHR, peptide start residue: 1044) | 0.638 |
| UniProt P11664 (peptide sequence: GAPETFDVAK, peptide start residue: 101) | -1.46 |
| UniProt P25894 (peptide sequence: QRGISPAGLATSFEK, peptide start residue: 202) | 0.934 |
| MurF (peptide sequence: VVALTGSSGK, peptide start residue: 102) (UniProt P11880) | -1.5 |
| UniProt P37626 (peptide sequence: TVETSDER, peptide start residue: 297) | 0.336 |
| UniProt P0AA39 (peptide sequence: NILQSGER, peptide start residue: 198) | -0.653 |

| Target | log2 fold change |
| --- | --- |
| UniProt P07648 (peptide sequence: VKAHLTCLHTR, peptide start residue: 776) | 1.26 |
| UniProt P0ACX3 (peptide sequence: NLGVEEVVAK, peptide start residue: 75) | 0.583 |
| UniProt P08660 (peptide sequence: RNQTLLTLHSLNMLHSR, peptide start residue: 306) | -0.461 |
| UniProt P20083 (peptide sequence: VQDLQVVGTCGKR, peptide start residue: 147) | -1.89 |
| UniProt P76226 (peptide sequence: IKPLLHQCVR, peptide start residue: 10) | -1.62 |
| UniProt P75828 (peptide sequence: YLDIINR, peptide start residue: 246) | -2.12 |
| UniProt P21170 (peptide sequence: TLLTQFR, peptide start residue: 619) | 0.611 |
| UniProt P27238 (peptide sequence: NKMTTEELAECLGVAK, peptide start residue: 6) | 0.577 |
| UniProt P07014 (peptide sequence: IVIRPLPGLPVIR, peptide start residue: 89) | 0.248 |
| UniProt P00561 (peptide sequence: NKHIDLR, peptide start residue: 493) | 1.32 |
| UniProt P33368 (peptide sequence: IINITSVHEHTPLPDASAYTAAK, peptide start residue: 135) | 0.894 |
| UniProt P09373 (peptide sequence: ALIPFGGIK, peptide start residue: 109) | -0.384 |
| UniProt P00934 (peptide sequence: LYNLKDHNEQVSFAQAVTQGLGK, peptide start residue: 3) | -1.05 |
| UniProt P39400 (peptide sequence: VLGHEICGEIVGLGK, peptide start residue: 59) | -1.26 |
| UniProt Q46802 (peptide sequence: GAFTGASANGK, peptide start residue: 347) | -0.841 |
| UniProt P0AAC4 (peptide sequence: SDSIVQPR, peptide start residue: 7) | -0.368 |
| UniProt P76340 (peptide sequence: ILLIEDNQR, peptide start residue: 3) | -0.349 |
| UniProt P28634 (peptide sequence: WRVTDAGFEVFALEPR, peptide start residue: 220) | 0.789 |
| UniProt P23331 (peptide sequence: TVVYTAEIDDR, peptide start residue: 33) | -1.64 |
| UniProt P00582 (peptide sequence: QLNIPRK, peptide start residue: 776) | -3.24 |
